Source: PubChem BioAssay AID1159580 (chemical genetic matrix, 2015)
About 2,000 (36%) of roughly 5,500 compounds were called active. Not shown: some 18% with an inconclusive outcome. Cut-off read from the data, not from the text of the source: active = normalized growth mostly below about 0.91 (no sharp cut-off); inconclusive = no clear call, values can overlap the other calls; inactive = mostly above about 0.92. The list shows a part of the results.

Test: chemical genetic growth profiling, strain panel (AID 1159580);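 note: tested at 20 µM; growth read once vehicle control cultures reached saturation at 30 °C; 1 = growth at the plate median or of vehicle wells; lower values mean less growth of the strain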
Settings: S. cerevisiae deletion strains, growth OD

Measured: normalized growth

O=C(O)CSCC(=O)NC1CCN(Cc2ccccc2)CC1
inactive: locus YAL013W, strain DEP1, stronger effect = lower value 1.01 | locus YBR229C, strain ROT2, stronger effect = lower value 1.01 | locus YDL101C, strain DUN1, stronger effect = lower value 0.997 | locus YDR150W, strain NUM1, stronger effect = lower value 1.01 | locus YEL061C, strain CIN8, stronger effect = lower value 1.02 | locus YGR078C, strain PAC10, stronger effect = lower value 1 | locus YHR030C, strain SLT2, stronger effect = lower value 1.08 | locus YHR087W, strain rtc3, stronger effect = lower value 0.994 | locus YJR043C, strain POL32, stronger effect = lower value 1 | locus YJR075W, strain HOC1, stronger effect = lower value 1.01 | locus YLR039C, strain RIC1, stronger effect = lower value 1.02 | locus YLR058C, strain SHM2 (second series), stronger effect = lower value 0.998 | locus YLR085C, strain ARP6, stronger effect = lower value 0.993 | locus YLR262C, strain YPT6, stronger effect = lower value 1.05 | locus YML094W, strain GIM5, stronger effect = lower value 1.02 | locus YMR219W, strain ESC1, stronger effect = lower value 1.01 | locus YMR263W, strain SAP30, stronger effect = lower value 0.998 | locus YNL153C, strain GIM3, stronger effect = lower value 1.01 | locus YNL298W, strain CLA4 (second series), stronger effect = lower value 1.03 | locus YNL322C, strain KRE1, stronger effect = lower value 1.02 | locus YNR030W, strain Alg12, stronger effect = lower value 1.02 | locus YPL055C, strain LGE1, stronger effect = lower value 1.02 | locus YPL241C, strain CIN2, stronger effect = lower value 1.04 | locus YPR135W, strain CTF4, stronger effect = lower value 1
